Bioassay records from PubChem.
DAGLB inh – DAGLB lipase inhibitors, primary screen, biochemical, fluorescence, HTS; Diacylglycerol lipase-beta (Homo sapiens), Q8NCG7; inhibition, % at 5.17 µM; actives 0.059% (n = 340,000); HEK293T DAGLB membrane lysate, EnzChek fluorogenic substrate; in the data active means inhibition above about 34%
Target sequence (Q8NCG7 whole entry, looked up): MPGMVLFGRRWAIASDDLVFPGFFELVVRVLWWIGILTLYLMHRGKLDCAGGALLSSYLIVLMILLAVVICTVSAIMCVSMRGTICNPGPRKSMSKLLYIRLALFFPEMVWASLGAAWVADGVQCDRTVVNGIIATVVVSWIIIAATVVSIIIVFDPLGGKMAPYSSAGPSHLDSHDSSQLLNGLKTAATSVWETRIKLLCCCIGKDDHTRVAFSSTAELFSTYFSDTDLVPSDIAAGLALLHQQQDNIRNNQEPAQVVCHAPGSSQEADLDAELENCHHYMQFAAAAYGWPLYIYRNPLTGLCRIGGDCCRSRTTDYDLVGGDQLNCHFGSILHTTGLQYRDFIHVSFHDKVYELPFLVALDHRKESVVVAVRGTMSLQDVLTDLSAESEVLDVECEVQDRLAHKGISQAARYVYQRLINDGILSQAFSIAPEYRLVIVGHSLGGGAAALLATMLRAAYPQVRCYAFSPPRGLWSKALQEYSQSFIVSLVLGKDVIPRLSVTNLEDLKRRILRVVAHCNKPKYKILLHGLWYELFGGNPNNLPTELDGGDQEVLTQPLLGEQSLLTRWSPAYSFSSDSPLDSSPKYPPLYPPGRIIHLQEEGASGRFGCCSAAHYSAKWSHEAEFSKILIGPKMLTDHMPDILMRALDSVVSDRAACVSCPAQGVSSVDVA
Myeloid diff MLP – induction of myeloid progenitor differentiation, primary screen, cell-based, flow cytometry, MLPCN library. actives 1% (n = 360,000). ER-HoxA9 myeloid progenitors, lysozyme-GFP differentiation. calls only at 10 µM;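 active means normalized GFP-positive differentiation at or above the plate's own cutoff, the solvent-only control mean plus 3 SD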;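 further: cells exposed to compound for four days before flow analysis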
ABHD5-PLIN5 inh – ABHD5-PLIN5 interaction inhibitors, primary screen, cell lysate, split luciferase complementation, luminescence | Perilipin-5 (Homo sapiens) + 1-acylglycerol-3-phosphate O-acyltransferase ABHD5 (Homo … | Split G. princeps luciferase complementation, 4 h | inhibition, % at 4 µM | actives 0.78% (n = 360,000) | AID 602281, 2012;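 active means inhibition above the mean inhibition across every tested compound plus 3 SD, cut at about 22% in these data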
Rtt109 Vps75 – inhibitors of C. albicans Rtt109/Vps75 HAT, primary screen, biochemical, ThioGlo CoA-SH fluorescence, plate reader; Histone acetyltransferase RTT109 (Candida albicans (strain SC5314 / ATCC MYA-2876)), …; purified Rtt109/Vps75, 4 h; inhibition, % at 34.9 µM; actives 0.16% (n = 330,000);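 active means inhibition of at least 50% in every replicate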
sPLA2-III inh – human group III sPLA2 inhibitors, primary screen, biochemical, QFRET, BODIPY PC-A2 liposome substrate; AID 743126, 2013; actives 0.56% (n = 370,000); inhibition, % at 12.2 µM; Group 3 secretory phospholipase A2 (Homo sapiens), Q9NZ20; QFRET BODIPY PC-A2 liposome hydrolysis, fluorescence;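 active means inhibition above mean plus 3 SD of compounds lying within the high and low control bounds, cut at about 19% in these data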
Cardio protect – cardioprotection against H2O2-induced cell death, primary screen, uHTS, H9c2 cells, ATPLite luminescence. H9c2 cardiomyocytes, H2O2 injury protection, 2 h. actives 0.63% (n = 360,000). AID 588492, 2011. protection from H2O2 cell death, % at 20 µM;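 active means compounds giving at least 50% protection of heart cells from peroxide-induced death in the single-dose screen, raw or plate-pattern-corrected value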
Myeloid diff CP1 – inducers of myeloid progenitor differentiation, confirmation, cell-based, GFP/Mac1 flow cytometry, cherry pick 01 | ER-HoxA9 myeloid progenitors, GFP/Mac1 double-positive flow | AID 651706, 2012 | calls only | shares compounds with Myeloid diff MLP | actives 2% (n = 2,300);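 active means share of green or green-and-red cells above 9 and 9% in run 1 or 4 and 3% in run 2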
GFP autofluor – flagged as fluorescent in myeloid differentiation counter-screen. shares compounds with Myeloid diff MLP. actives 7.4% (n = 2,300). ER-HoxA9 myeloid progenitors, no estrogen, GFP autofluorescence flow cytometry; vehicle wells 0%, positive control 100%. fluorescence response, % (no concentration beside the values). AID 651707;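 active means over 5% cells positive for green fluorescent reporter, or over 2% positive for both it and APC stain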
Each line names hits and unclear results; the compound was inactive in the other large screens (follow-up assays come after a bar, where shown). In the library only some 2.9% were active in any assay of this set; here they are far more common.

CCCc1nnc(NC(=O)CCC(=O)NCc2ccccc2OC)s1	none
COc1cccc(CNC(=O)C(CCSC)NS(=O)(=O)c2ccc3c(c2)oc(=O)n3C)c1 (stereo unspecified)	none | Myeloid diff CP1 inactive | GFP autofluor 5.8
Cc1nn(C)c(C)c1NC(=O)CSc1nnc(C)n1-c1ccccc1	Myeloid diff MLP active | Myeloid diff CP1 inactive | GFP autofluor inactive
c1ccc(COc2ccc(OCCn3cncn3)cc2)cc1	none | Myeloid diff CP1 inactive | GFP autofluor inactive
O=C(NC1CC1)c1cccc(NC(=O)c2cnn(-c3ccccc3)n2)c1	Myeloid diff MLP active | Myeloid diff CP1 inactive | GFP autofluor inactive
COC(=O)c1cc(=O)n(Cc2ccc(F)cc2)c(=Nc2ccccc2)s1	none
FC(F)(F)c1ccccc1CN1CCCC(N2CCN(c3ccccc3)CC2)C1 (stereo unspecified)	none | Myeloid diff CP1 inactive | GFP autofluor 10.2
CC1CCN(CC(=O)NC2CCCCC2)CC1	none
c1coc(C2Nc3ccccc3-c3nc4ccccc4n32)c1 (stereo unspecified)	none | Myeloid diff CP1 inactive | GFP autofluor inactive
O=C/C(=C\Nc1ccc(Br)cc1)c1nc2ccccc2o1	none
CCCCc1n[nH]c(=S)n1Cc1ccccc1	none
COc1cc(C)c(CN2CCCCC2CO)cc1C (stereo unspecified)	Myeloid diff MLP active | Myeloid diff CP1 inactive | GFP autofluor inactive
O=C(N/C(=C/C=C\c1ccccc1)C(=O)N1CCOCC1)c1ccc(Br)cc1	none
Cc1occc1C(=O)N/N=C/C(Br)=C/c1ccccc1	Myeloid diff MLP active | Myeloid diff CP1 inactive | GFP autofluor inactive
O=C(CSc1nnc(CNC(=O)c2ccco2)o1)Nc1cccc(Cl)c1	Myeloid diff MLP active | Myeloid diff CP1 inactive | GFP autofluor inactive
CCOC(=O)c1cn2nc(-c3ccc(OC)cc3)cc2nc1C1CCN(C(=O)OC(C)(C)C)CC1	none
O=C1C(=C2CCCCC2)SC(=S)N1Cc1ccco1	none
O=[N+]([O-])c1cccc(C2CC(c3ccccc3)=NN2c2ccccc2)c1 (stereo unspecified)	none
O=C(NC1CC1)c1ccc(-c2ccc3nccn3c2)cc1	none (no result: DAGLB inh, Rtt109 Vps75)
O=C(CC1SC2=NCCN2C1=O)Nc1ccccc1 (stereo unspecified)	none
C=CCn1c(N2CCN(c3ccc(OC)cc3)CC2)nc2c1c(=O)[nH]c(=O)n2C	none | Myeloid diff CP1 inactive | GFP autofluor inactive
CCn1c(=O)c(C(=O)NCCc2ccc(Cl)cc2)c(O)c2ccccc21	none
Cc1ccc(-n2c([O-])nc(-[n+]3ccccc3)c2C=O)cc1	none
CCc1ccccc1N(CC(=O)Nc1cccnc1)S(=O)(=O)c1ccccc1	none
O=C(O)CN(c1ccccn1)S(=O)(=O)c1ccc(Cl)cc1	Myeloid diff MLP active | Myeloid diff CP1 inactive | GFP autofluor inactive
CC1CCN(Cc2ccc(-c3nnn(CC(=O)Nc4ccccc4Cl)n3)cc2)CC1	Myeloid diff MLP active | Myeloid diff CP1 inactive | GFP autofluor inactive
CCc1cc(C(=O)c2ccccc2OC)c(N)s1	none (no result: Rtt109 Vps75) | Myeloid diff CP1 inactive | GFP autofluor inactive
COC(=O)c1ccccc1NC(=O)C1CCC(=O)N1S(=O)(=O)c1ccc(C)cc1 (stereo unspecified)	none | Myeloid diff CP1 inactive | GFP autofluor inactive
Cc1ccc(NC(=O)COC(=O)CN2C(=O)NC3(CCCC3)C2=O)cc1F	none | Myeloid diff CP1 inactive | GFP autofluor inactive
CCOc1ccc(CCNC(=O)CN2C(=O)NC3(CCCCC3C)C2=O)cc1OCC (stereo unspecified)	none
C/C(=N/N1CCN(Cc2ccccc2)CC1)c1ccc(Br)cc1	none (no result: Rtt109 Vps75)
O=C1CCCN1CCCNS(=O)(=O)c1ccc(Cl)c(C(=O)N2CCOCC2)c1	none | Myeloid diff CP1 inactive | GFP autofluor inactive
Cc1ccc(S(=O)(=O)NCCS(=O)(=O)N2CCN(c3ccc(F)cc3)CC2)cc1	none
CC(CCCN1CCCC1)Nc1ccnc2cc(Cl)ccc12 (stereo unspecified)	none
CCc1ccc(CNC(=O)CCc2nnc(Cc3cccc(C(F)(F)F)c3)o2)nc1	Myeloid diff MLP active | Myeloid diff CP1 inactive | GFP autofluor inactive
N#CCSc1ccccc1NC(=O)COC(=O)CCNC(=O)c1ccc([N+](=O)[O-])cc1	Myeloid diff MLP active | Myeloid diff CP1 inactive | GFP autofluor 41.1
COc1cccc(C2=CC(=O)CCC2)c1OC	none
CN1CCC(NC(=S)Nc2cccc([N+](=O)[O-])c2)CC1	none
COC(=O)c1cc2oc3ccccc3c2n1CC(=O)N1CCCc2ccccc21	Myeloid diff MLP active | Myeloid diff CP1 inactive | GFP autofluor inactive
COc1ccc(-c2c(NC(=O)c3ccco3)oc3c(C)cccc3c2=O)cc1OC	none
O=c1oc2c3c4c(cc2c(C(F)(F)F)c1CCN1CCOCC1)CCCN4CCC3	Myeloid diff MLP active | Myeloid diff CP1 inactive | GFP autofluor inactive
CCCCNC(=O)c1cc2c(-c3ccc(Cl)cc3)nn(C)c2s1	none
CC(C(=O)NNS(=O)(=O)c1cccc(C(F)(F)F)c1)n1nnc(N2CCOCC2)n1 (stereo unspecified)	Myeloid diff MLP active | Myeloid diff CP1 inactive | GFP autofluor inactive
O=C1CCCC2(O)C1C(c1cccc(Br)c1)NC(=O)N2Cc1ccccc1 (stereo unspecified)	none
O=C(Nc1ccc2c(c1)OCCO2)C(c1cc2ccccc2o1)N1CCN(c2ccc(F)cc2)CC1 (stereo unspecified)	none (no result: DAGLB inh, Rtt109 Vps75)
CCOC(=O)c1c(C)oc2c1c(C(c1ccccc1)N1CCOCC1)c(O)c1ccccc12 (stereo unspecified)	none
O=C(c1cscn1)N1CCCC(N2CCN(c3ccc(F)cc3)CC2)C1 (stereo unspecified)	none
COc1ccc(NC(=S)N2CCC3CC2c2c(Cl)cccc23)c(OC)c1 (stereo unspecified)	Myeloid diff MLP active (no result: Rtt109 Vps75) | Myeloid diff CP1 active | GFP autofluor inactive
CNC(=S)N(Cc1ccco1)Cc1cc2cc(OC)ccc2[nH]c1=O	none
Cc1ccc(C(=O)NCCc2ccc(S(N)(=O)=O)cc2)cc1[N+](=O)[O-]	none
